Measured values: PubChem BioAssay AID652068 (The Scripps Research Institute Molecular Screening Center, 2013)
“And” between values parts separate entries of the source, which are not always exact repeats. Equal values may be shown once. Screen size: about 4,300 compounds; about 4,000 (93%) were called active.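 How the source made its calls: active means inhibition above its plate's cutoff, the mean test-well inhibition plus 3 SD (cut at about 4.8% in these data); inactive means the rest.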 The set was probably picked from earlier hits. These entries were drawn from the full list.

experiment: displacement of TO-PRO-1 from CAG DNA duplex, counter-screen for rCAG RNA repeat binder project, biochemical, fluorescence, TO-PRO-1 dye, d(CAG) DNA oligo (AID 652068); conditions: d(CAG) DNA oligo TO-PRO-1 dye displacement, at 3 µM, hits give high values;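 further: 0% = DNA dye mix with DMSO and 100% = 100 µM mitoxantrone; hits displace the dye from DNA and so lower well fluorescence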

Structure (SMILES) | inhibition
Clc1ccccc1CSc1nnc(-c2ccco2)c(-c2ccco2)n1 | 30% (active)
Cc1cc(NS(=O)(=O)c2ccc(NC(=O)CSc3nnc(SCc4ccc(F)cc4)s3)cc2)nc(C)n1 | 13% (active)
CC1CCCCN1S(=O)(=O)c1ccc(C(=O)Nc2nnc(-c3cccs3)o2)cc1 (stereo not drawn) | 14.2% (active)
Cc1ccc2nc(N3C(=O)C(O)=C(C(=O)c4ccco4)C3c3cccc(O)c3)sc2c1 (stereo not drawn) | 37.6% (active)
NC(=O)c1c(Nc2nc3c(F)cccc3s2)sc2c1CCCC2 | 14.3% (active)
Cc1ccc([C@@H]2CC=C(C(=O)O)[C@H](c3cccc(Cl)c3)N2S(=O)(=O)c2ccc(C)cc2)cc1 | 41.1% (active)
CC1(C(=O)NS(=O)(=O)c2ccc3ccccc3c2)CCN1C(=O)C1(c2ccc(Cl)cc2)CCC1 (stereo not drawn) | 31.7% (active)
CCOc1cc(C(=O)Nc2ccc(S(=O)(=O)Nc3cnc4ccccc4n3)cc2)cc(OCC)c1OCC | 26.9% (active)
Cc1cc2nc(-c3ccco3)c(Cc3cccc(F)c3)n2c(C)c1Br | 11.8% (active)
NC(c1csc(NC(=O)Nc2cccc(C(F)(F)F)c2)n1)C1CCCCC1 (stereo not drawn) | 4.91% (active)
CN1CCN(S(=O)(=O)c2cccc(C(=O)Nc3sccc3C#N)c2)CC1 | 7.1% (active)
COc1ccc(NS(=O)(=O)c2cc(NC(=O)CC(=O)c3ccc([N+](=O)[O-])cc3)ccc2C)cc1 | 19% (active)
CCN1C(=O)/C(=C2/Sc3ccccc3N2CCCS(=O)(=O)O)SC1=S | 7.23% (active) and 13.9% (active)
Cc1cc(C)cc(OCC(=O)Nc2cc(NC(=O)COc3cc(C)cc(C)c3)cc(C(=O)O)c2)c1 | 39.1% (active)
CSc1ccc(C=Nn2c(-c3ccc(F)cc3)n[nH]c2=S)cc1 | 11.3% (active)
Cc1ccc(Sc2cc(C(=O)c3ccccc3C(=O)O)ccc2[N+](=O)[O-])cc1 | 29.8% (active)
NC(c1ccccc1)c1csc(NC(=O)Nc2cccc(C(F)(F)F)c2)n1 (stereo not drawn) | 15.2% (active)
Cc1cc(N2C(=O)C(O)=C(C(=O)c3ccc(C)o3)C2c2ccc(OCc3ccccc3)cc2)no1 (stereo not drawn) | 23.8% (active)
COc1cccc2sc(NNC(=O)c3nc4ccccc4s3)nc12 | 42.1% (active)
CCOC(=O)c1csc(NC(=O)Nc2cccc(OC)c2)n1 | 16.7% (active)
O=C(NC(=S)Nc1ccccc1C(=O)O)c1ccc(-c2ccc(Br)cc2)o1 | 40.4% (active)

Structure (SMILES) | inhibition
COc1ccc(S(=O)(=O)NC(=O)C2(C)CCN2C(=O)c2ccccc2CCc2ccccc2)cc1 (stereo not drawn) | 6.35% (active)
Cc1cccc(C)c1NC(=O)C(c1ccc(C(F)(F)F)cc1)n1c(=O)c(-c2ccco2)nc2ccccc21 (stereo not drawn) | 7.75% (active)
O=C(O)c1ccccc1/C=N/Nc1ccc(S(=O)(=O)Nc2ccc(Cl)cc2)cc1[N+](=O)[O-] | 27.1% (active)
COc1ccc(C(=O)/C=C/c2ccc(-c3ccccc3)cc2)cc1CSCC(=O)O | 50.7% (active)
CCCOc1ccc(Cn2c(O)cc(=O)[nH]c2=O)cc1 | 6.06% (active)
O=C(Nc1ccc(S(=O)(=O)Nc2nccs2)cc1)c1cccc(S(=O)(=O)N2CCOCC2)c1 | 5.67% (active)
COc1ccc(C(=O)Nc2cccc(/C=C(/CCC(=O)O)c3nc4ccccc4s3)c2)cc1 | 33.5% (active)
C=CCSc1nsc(NC(=O)Nc2cccc(C(C)=O)c2)n1 | 16.3% (active)
O=C(O)c1ccc2c(c1)C(=O)N(c1ccc(/C=C/C(=O)c3ccccc3)cc1)C2=O | 23.6% (active)
Cc1ccc(-n2ncc3c(Nc4cccc(C(=O)O)c4)ncnc32)cc1 | 4.92% (active)
CCOc1ccc(C(=O)Nc2ccc(S(=O)(=O)Nc3cc(C)on3)cc2)cc1 | 6.38% (active)
CCn1cc(C(=O)NCC2COc3ccccc3O2)c2cc(OC)c(OC)cc2c1=O (stereo not drawn) | 0.88% (inactive)
Cc1ccc(-n2c(SCC(=O)Nc3ccc(S(=O)(=O)Nc4nccs4)cc3)nnc2-c2cccnc2)cc1 | 24.7% (active)
Cc1cc(F)ccc1S(=O)(=O)Nc1ncnc2scc(-c3ccc(F)cc3)c12 | 34.7% (active)
Cc1ccc(C(=O)O)cc1-c1ccc(/C=C2\SC(=O)N(CC(=O)Nc3ccc4c(c3)OCO4)C2=O)o1 | 59.2% (active)
O=C(c1cccnc1)N(c1cc2sc(=O)oc2c2ccccc12)S(=O)(=O)c1ccccc1 | 20.1% (active)
Cc1ccc(Nc2nc(-c3ccc(O)cc3O)cs2)nc1 | 13% (active)
CCOc1ccc(-n2c(SCC(=O)Nc3cc(C(=O)O)ccc3Cl)nc3ccccc3c2=O)cc1 | 19.2% (active)
COc1ccc(Cl)cc1-n1c(=S)sc2c(=O)n(-c3ccc(F)cc3)c(SCC(=O)O)nc21 | 8.24% (active)
Cc1ccc2cc(/C=N/Nc3ccc(C(=O)O)cc3)c(Cl)nc2c1 | 12% (active)
CC1(C(=O)NS(=O)(=O)Cc2cccc(Cl)c2)CCN1C(=O)Cc1ccc(Cl)cc1Cl (stereo not drawn) | 36.2% (active)

Structure (SMILES) | inhibition
CC(C)(C)C1C/C(=C/c2ccco2)C(=O)/C(=C/c2ccco2)C1 (stereo not drawn) | 17.1% (active)
Cc1ccc(NC(=O)Nc2nnc(-c3ccncc3)s2)cc1 | 13.7% (active)
CC(C(=O)Nc1ccc(O)c(C(=O)O)c1)N1C(=O)/C(=C/c2cccs2)SC1=S (stereo not drawn) | 42.3% (active)
COc1cccc(-c2coc3cc4oc(=O)c(CC(=O)O)c(C)c4cc23)c1 | 11.6% (active)
CN(C)S(=O)(=O)c1cccc(-c2nn(-c3ccccc3)cc2/C=C2\SC(=S)N(CC(=O)O)C2=O)c1 | 55.3% (active)
Nc1[nH]c(=S)nc2nc(-c3ccccc3)c(-c3ccccc3)nc12 | 13.8% (active)
COc1ccccc1/C=C/C=N/n1c(-c2ccc(Cl)cc2Cl)n[nH]c1=S | 15.2% (active)
COc1cc2ccccc2cc1C(=O)Nc1ccc(S(=O)(=O)Nc2cc(C)on2)cc1 | 23.6% (active)
Cc1nnc(SC(C(=O)Nc2cc(Cl)cc(Cl)c2)c2ccccc2)[nH]c1=O (stereo not drawn) | 28% (active)
CCC(C)Cn1c(O)cc2nn(-c3nc4ccccc4s3)c(=O)c-2c1C (stereo not drawn) | 30.4% (active)
Cc1cc(Br)cn2c(Cc3cccc(F)c3)c(-c3cccc(Br)c3)nc12 | 2.14% (inactive)
N#Cc1c(NC(=O)C2CC(Cl)=CCC2C(=O)O)sc2c1CCCCC2 (stereo not drawn) | 9.19% (active)
CCCCC[C@@H]1C=C(C(=O)O)[C@H](c2ccc(C#N)cc2)N1S(=O)(=O)c1ccc(C)cc1 | 20.6% (active)
Cc1ccc(-n2c(SCC(=O)Nc3ccc(S(=O)(=O)Nc4nccs4)cc3)nnc2-c2ccccn2)cc1 | 23.8% (active)
O=C1c2cccc3cccc(c23)C(=O)N1CCCCCc1n[nH]c(=S)o1 | 6.52% (active)
O=C(COc1ccccc1Cl)Nc1ccc(C(=O)c2ccc(C(=O)O)cc2)cc1 | 3.95% (inactive)
CO/N=C(\C(=O)N[C@@H]1C(=O)N2C(C(=O)O)=C(COC(C)=O)CS[C@H]12)c1csc(N)n1 (stereo in doubt) | 17.5% (active)
COc1ccc2[nH]c3c(C)c4cc[n+](C)cc4c(C)c3c2c1 | 61.2% (active)
CC(Oc1ccc2ccccc2c1)C(=O)NNC(=S)NC(=O)c1ccco1 (stereo not drawn) | 11.8% (active)
Cc1ccc(Nc2nc(CSc3nnnn3-c3ccccc3)cc(=O)[nH]2)cc1 | 16.6% (active)
CC(C)c1nc(SCC(=O)Nc2cccc(C(=O)O)c2)c2c3c(sc2n1)CCCC3 | 20% (active)

Structure (SMILES) | inhibition
O=C(Nc1ccc2c(c1)CCC2)c1cccc(S(=O)(=O)Nc2ccccc2Cl)c1 | 10.7% (active)
O=C1Oc2ccccc2C(=O)/C1=C/c1ccccc1O | 10.7% (active)
Cc1ccc(/C=C/C(=O)Nc2ccc([N+](=O)[O-])c(NC(=O)/C=C/c3ccc(C)o3)c2)o1 | 24.9% (active)
O=c1ccc2c(-c3ccccc3S(=O)(=O)O)c3ccc(O)c(O)c3oc-2c1O | 69.2% (active)
CCOc1cc(C)ccc1OCc1nnc(SCC(=O)Nc2cccc(C(=O)O)c2)n1-c1ccccc1 | 11.8% (active)
COc1ccccc1C1C(C#N)=C(N)Oc2c1c(-c1ccccc1)nn2-c1ccccc1 (stereo not drawn) | 12% (active)
O=C(Nc1nc(-c2ccco2)c(-c2ccco2)s1)c1ccco1 | 16.6% (active)
C=CCNc1nc(N)c(C(=C(C#N)C#N)c2ccccc2)s1 | 9.76% (active)
N#Cc1c(-c2ccccc2)cc(-c2ccccc2)nc1SCC(=O)O | 13% (active)
Cc1ccc(C(=O)Oc2coc(CSc3nnc(NC(=O)c4cccs4)s3)cc2=O)cc1C | 23.1% (active)
N#CCC(=O)Nc1ccc(C(=O)OCC(=O)Nc2sc3c(c2C#N)CCCC3)cc1 | 17% (active)
Cc1ccc(NC(=O)CSc2sc3c(O)cc(=O)[nH]c3c2C#N)cc1C | 11.8% (active)
CCOC(=O)c1cc2cc(-c3c(C(=O)OCC)oc4cc(O)cc(O)c4c3=O)ccc2o1 | 10.2% (active)
CC(=N\NC(=O)c1cc(Br)ccc1O)/C(=N/O)C(=O)Nc1ccccc1 | 3.8% (inactive)
CC1(C(=O)NS(=O)(=O)c2ccccc2)CCN1C(=O)Cc1ccc(-c2ccccc2)cc1 (stereo not drawn) | 7.2% (active)
COc1ccc(C(N)c2csc(NC(=O)Nc3cccc(C(F)(F)F)c3)n2)cc1 (stereo not drawn) | 10.1% (active)
O=[N+]([O-])c1cc(Cl)cc(/C=N/NC(=S)Nc2cc(S(=O)(=O)N3CCOCC3)ccc2Cl)c1O | 84.8% (active)
COC(=O)c1ccc(COc2ccc(/C=C/C(=O)c3ccc(OC)c(CSCC(=O)O)c3)cc2OC)cc1 | 24.1% (active)
O=C1CC(c2ccccc2)=NN1c1ccc([N+](=O)[O-])cc1 | 14.2% (active)
O=C(Nc1nnc(-c2ccccc2)o1)c1cc(-c2cccs2)nc2ccccc12 | 28.7% (active)
